Results from PubChem BioAssay (NCATS).
Records with an inconclusive call do not appear. Entries that show only a call come without a potency. The source made the active and inactive calls. The call rests on the fitted dose curve; in most records, active means well fitted cell-killing curve with a large enough effect; inconclusive means small, poorly fitted or top-dose-only effect, or effect the other way; inactive means flat fitted curve, though single readings scatter.

These compounds were tested on CAOV3 (assay: Primary qHTS to identify gynecologic anti-cancer compounds using libraries of approved drugs and bioactive compounds (AID 1345084; further: nearly all actives have a fitted effect of over 55% in size)). Settings: Gynecologic cancer cell panel viability, ATPlite luminescence, 48 h; series mostly up to 57.5 µM.
Description: National Center for Advancing Translational Sciences [NCATS] Assay Overview: Chemotherapeutic drug responses vary from cancer to cancer and from patient to patient. These variations could be caused by a number of factors including patient genomic background, tumor mutations, tumor heterogeneity, and aspects of drug treatment. Chemotherapeutic drug resistance is also a common issue and can lead to ineffective treatment and patient death. Here we have profiled the cell killing effects of thousands of compounds to characterize the responses in three gynecological cancers, identify cancer-selective compounds, and understand the diversity of responses to these compounds from pan-cancer suppressors to single cell line selective compounds. In this assay, we screened a 7,914 compound drug library that included approved drug and bioactive compounds in six ovarian, three cervical, and […] placental cancer cell lines using the ATPlite assay for cell viability. […] The cervical cancer cell lines included HeLa, Ca Ski, and C-33 A. The placental cancer cell lines included JEG-3. HEK 293T cells were used as the control cell line to determine the selectivity index. ATPlite is a luminescence based assay reliant on the conversion of a luciferase substrate to light in the presence of ATP. As a cytotoxic compound will suppress growth and decrease the number of cells, the concentration of ATP will decrease, and less light signal will be detected in the well.
Assay Protocol Summary: 1,000 cells in 4 uL of media were dispensed into white, solid bottom 1536-well plates using a Multidrop Combi (Thermo Scientific). The Assay plates were incubated for 16 hours at 37 C with 5% CO2 in assay plates, followed by the addition of 23 nL of DMSO or drug dissolved in DMSO. Each compound was assayed in five concentrations (0.092, 0.46, 2.3, 11.5, and 57.5 uM), using the automated Wako 1536 Pin Tool workstation and incubated at 37 C with 5% CO2 48 hours. 4 uL of ATPlite, the ATP monitoring reagent, was then added to the each well of the assay plates using the Multidrop Combi reagent dispenser followed by incubation for 15 minutes at room temperature. The resulting luminescence was measured using the ViewLux plate reader.
Potency means the concentration at half of the fitted maximal effect.

| SMILES | Potency |
| --- | --- |
| CN(C(=O)c1ccc(F)cc1C(F)(F)F)C1CCN(c2nnc(-c3ccnn3C)c3ccccc23)CC1 | inactive |
| NCCCC(N)(C(=O)O)C(F)F (stereo not given) | inactive |
| C[C@H](NC(=O)Cc1cc(F)cc(F)c1)C(=O)N[C@@H]1C(=O)N(C)c2ccccc2-c2ccccc21 | inactive |
| CN(C)c1ccc(Nc2nc(N)n(C(=O)c3c(F)cccc3F)n2)cc1 | inactive |
| O=C1CCCC2=C1C(c1[nH]ncc1Cl)N=C(Nc1nc3ccccc3o1)N2 (stereo not given) | inactive |
| COc1nc(-c2ccc3c(c2)OCO3)n(-c2ccc(NC(=O)CSc3ccccc3)cc2)n1 | inactive |
| COc1ccccc1[C@H](c1cccc2ccccc12)[C@@](C)(C#N)C(=O)N1CCC(c2cccc(C(F)(F)F)c2)CC1 | inactive |
| COc1ccc2nc(S(=O)Cc3ncc(C)c(OC)c3C)[nH]c2c1 (stereo not given) | inactive |
| O=C(O)COCCN1CCN(C(c2ccccc2)c2ccc(Cl)cc2)CC1 (stereo not given) | inactive |
| O=C(c1cc(Cc2n[nH]c(=O)c3ccccc23)ccc1F)N1CCN(C(=O)C2CC2)CC1 | inactive |
| COc1c(Cl)cc2c([nH]c3cnccc32)c1NC(=O)c1cccnc1C | inactive |
| O=C(Nc1cccnc1)N1CCC(Cc2cccc(Oc3ccc(C(F)(F)F)cn3)c2)CC1 | inactive |
| Cc1ccc(N(CC2=NCCN2)c2cccc(O)c2)cc1 | inactive |
| CC(C)(N)C(=O)N[C@H](COCc1ccccc1)C(=O)N1CCC2(CC1)CN(S(C)(=O)=O)c1ccccc12 | inactive |
| CNC(=O)c1ccc(C)c(-n2c(C)cc(OCc3ccc(F)cc3F)c(Br)c2=O)c1 | inactive |
| OC(CN1CCC(Cc2ccc(F)cc2)CC1)c1ccc(Cl)cc1 (stereo not given) | inactive |
| Cc1n[nH]c(C)c1Cc1sc2c(c1C(=O)N1C[C@H](O)CO1)c(=O)n(C)c(=O)n2CC(C)C | inactive |
| NNCCc1ccccc1 | inactive |
| Nc1ccc(S(=O)(=O)Nc2ccnn2-c2ccccc2)cc1 | inactive |
| Clc1ccc(Nc2nnc(Cc3ccncc3)c3ccccc23)cc1 | inactive |

| SMILES | Potency |
| --- | --- |
| Cc1cnc(Nc2ccc(OCCN3CCCC3)cc2)nc1Nc1cccc(S(=O)(=O)NC(C)(C)C)c1 | 10 µM (active) |
| CN(C)C(=O)c1ccc(S(=O)(=O)c2ccc(NC(=O)[C@@](C)(O)C(F)(F)F)c(Cl)c2)cc1 | inactive |
| CC(c1cc2ccccc2s1)N(O)C(N)=O (stereo not given) | inactive |
| Cc1ccnc(NS(=O)(=O)c2ccc(NC(=O)Nc3ccc(S(=O)(=O)Nc4nccc(C)n4)cc3)cc2)n1 | inactive |
| COc1cc(Oc2ccnc3cc(OC)c(OC)cc23)ccc1NC(=O)NC(C)c1nccs1 (stereo not given) | inactive |
| Cc1csc(NC(=O)c2sc3nc4c(c(C(F)(F)F)c3c2N)CCC4)n1 | 1.12 µM (active) |
| CCCS(=O)(=O)Nc1ccc(F)c(C(=O)c2c[nH]c3ncc(Cl)cc23)c1F | inactive |
| CCCS(=O)(=O)Nc1ccc(F)c(C(=O)c2c[nH]c3ncc(-c4ccc(Cl)cc4)cc23)c1F | inactive |
| N=c1nc(N2CCCCC2)cc(N)n1O | inactive |
| Cc1ccccc1C(OCCN(C)C)c1ccccc1 (stereo not given) | inactive |
| CCc1cc(Nc2nccc(-c3c(-c4ccc(OC)c(C(=O)Nc5c(F)cccc5F)c4)nc4ccccn34)n2)c(OC)cc1N1CCC(N2CCN(S(C)(=O)=O)CC2)CC1 | inactive |
| C1COC(NC(C2CC2)C2CC2)=N1 | inactive |
| Cn1cnc2c(F)c(Nc3ccc(Br)cc3Cl)c(C(=O)NOCCO)cc21 | inactive |
| c1ccc([C@H]2CN3CCSC3=N2)cc1 | inactive |
| CCOC(=O)N1CCC(=C2c3ccc(Cl)cc3CCc3cccnc32)CC1 | inactive |
| Cc1cn[nH]c1 | inactive |
| C[C@@H]1CN(Cc2ccc(F)cc2)[C@@H](C)CN1C(=O)c1cc2c(C(=O)C(=O)N(C)C)cn(C)c2cc1Cl | inactive |
| Cc1c(C)c2c(c(C)c1O)CCC(C)(COc1ccc(CC3SC(=O)NC3=O)cc1)O2 (stereo not given) | inactive |
| CCc1ccc(CCOc2ccc(CC3SC(=O)NC3=O)cc2)nc1 (stereo not given) | inactive |
| COc1ccc(CCN2CCN(CCCc3ccccc3)CC2)cc1OC | inactive |
